Measured values from PubChem BioAssay AID1490 (National Center for Advancing Translational Sciences (NCATS), 2009).
The whole screen tested about 310,000 compounds, of which about 11,000 (3.5%) were called active. Not shown: some 4% with an inconclusive outcome. The list comes from a sample in which actives are over-represented; it also holds similar structures and randomly drawn compounds. Values without a mark were called inactive. Calls come from the whole dose curve; as a rule, active = well fitted inhibition curve with a large enough effect; inconclusive = small, poorly fitted or top-dose-only effect, or another doubt; inactive = no such curve, though single readings can be large or run the other way.
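Note: the enzyme is Sfp with the accession as filed and its product quenches rhodamine fluorescence.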
Potency is the fitted concentration of half-maximal effect.
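Throughout, for largest response in the series, negative = inhibition: 0% = enzyme reaction without inhibitor and -100% = no enzyme wells.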

Each molecule was assayed against 4'-phosphopantetheinyl transferase ffp (Bacillus subtilis) (UniProt Q9F4F7) (assay: qHTS Assay for Inhibitors of Bacillus subtilis Sfp phosphopantetheinyl transferase (PPTase)). Details: Biochemical Sfp PPTase activity.
Procedure, shortened: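 With Hepes-Na pH 7.6 buffer containing 10 mM MgCl2, Sfp (15 nM) modified BHQ-2-YbbR (12.5 uM) using rhodamine-CoA (5 uM). Two reads 30 minutes apart at 525/598 nm yielded each well's rate.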
Cn1c(CC(=O)Nc2ccc(F)cc2)nnc1SCC(=O)NC1CCCCC1 gave a largest response in the series, negative = inhibition of 16%. CCC1=Nc2cc(C(=O)NCCN3CCCC3)ccc2Sc2ccc(C)cc21 was tested, and the largest response in the series, negative = inhibition was -8.33%. CC(C)c1ccc(-c2nn[nH]n2)cc1 showed a largest response in the series, negative = inhibition of 21.7%. In the case of COc1ccc(-c2n[nH]c3c2CN(C(=O)c2ccc(F)cc2)CC3)cc1, the largest response in the series, negative = inhibition is reported as 5.79%. For CCCCOc1ccc(C(C)(O)CCN2CCOCC2)cc1 (stereo unspecified), the largest response in the series, negative = inhibition was 6.22%. Cc1ccc(C2CC(=O)NC(SCC(=O)OCc3ccccc3)=C2C#N)o1 (stereo unspecified) showed a largest response in the series, negative = inhibition of -27.5%. For CCc1ccc(N(C(=O)c2csnn2)C(C(=O)NC2CCCCC2)c2cccnc2)cc1 (stereo unspecified), the largest response in the series, negative = inhibition was -9.84%. Work on O=C(N/N=C/c1ccco1)c1ccc(C(=O)N/N=C/c2ccco2)o1 yielded a largest response in the series, negative = inhibition of 22%. O=[N+]([O-])c1cccc(/C([O-])=C(/C(=S)Nc2ccccc2F)[n+]2ccccc2)c1 was tested, and the Potency was 17.8 µM (active). C=C(C(C)=O)C(O)c1ccc([N+](=O)[O-])cc1 (stereo unspecified) gave a largest response in the series, negative = inhibition of -25.7%. O=C(N/N=C/c1ccc2c(c1)OCO2)C(=O)N1CCCC1 showed a largest response in the series, negative = inhibition of 24.9%. In the case of Cc1ccccc1N1CC(C(=O)Nc2nnc(SCCC3OCCO3)s2)CC1=O (stereo unspecified), the largest response in the series, negative = inhibition is reported as -15.5%. With C/C(CC(=O)NC(C)c1ccccc1)=N\NC(N)=S (stereo unspecified) the Potency was 79.4 µM (active). For O=C1c2cccc3cc(Br)cc(c23)C(=O)N1Nc1ccccc1, the largest response in the series, negative = inhibition was 9.09%. CCn1c(SCC(=O)NC2CC2)nnc1-c1ccncc1 showed a largest response in the series, negative = inhibition of 12.1%. For O=C(NC(=S)Nc1ccccc1N1CCCCC1)c1ccc(F)cc1, the largest response in the series, negative = inhibition was 5.51%. In the case of Nc1ncn(C2OC(CO)C(O)C2O)c(=O)n1 (stereo unspecified), the largest response in the series, negative = inhibition is reported as 21.6%. With CCOC(=O)c1sc(NC(=O)c2sc(C)nc2C)nc1C the largest response in the series, negative = inhibition was 11.7%. C=CCOC(=O)C1=C(C)NC(C)=C(C(=O)OCC=C)C1c1cccs1 showed a largest response in the series, negative = inhibition of 24.6%. In the case of CC(=O)NCC(=O)N1CCC(n2nccc2NC(=O)CCCc2ccccc2)CC1, the largest response in the series, negative = inhibition is reported as 13.4%. For O=C(CNC(=O)C(c1ccccc1)c1ccccc1)N/N=C\c1ccc2c(c1)OCO2, the largest response in the series, negative = inhibition was -10.2%. With O=C(CCn1nnnc1CN1CCOCC1)N1CCC(c2ccccc2Cl)C1 (stereo unspecified) the largest response in the series, negative = inhibition was 10.9%. In the case of CC(CC(=O)N1CCN(c2ccccc2)CC1)S(=O)(=O)c1ccc2c(c1)NC(=O)CS2 (stereo unspecified), the largest response in the series, negative = inhibition is reported as 13.4%. With COc1c(O)ccc2c1CN1CCc3cc4c(cc3C1C2)OCO4 (stereo unspecified) the Potency was 35.5 µM (active). With CC(C)c1nc(CNC(=O)CC2C(=O)NCCN2Cc2cccc(F)c2F)cs1 (stereo unspecified) the largest response in the series, negative = inhibition was 7.23%. In the case of COc1ccc(OC)c(NC(=O)c2ccc3c(c2)CCN3S(C)(=O)=O)c1, the largest response in the series, negative = inhibition is reported as 9.13%. CC1CCN(C(=O)c2ccc3c(c2)NC(=O)CN3)CC1 was tested, and the largest response in the series, negative = inhibition was 6.69%. CC1=NOC(=O)/C1=C\c1ccccc1 was tested, and the largest response in the series, negative = inhibition was -4.08%. CCN(CC)c1ccc2oc(=O)c(C)nc2c1 was tested, and the Potency was 14.1 µM (active). N#CC1(NC(=O)COC(=O)CCN=C2NS(=O)(=O)c3ccccc32)CCCCC1 was tested, and the largest response in the series, negative = inhibition was 8.87%. In the case of O=[N+]([O-])c1ccc(N/N=C2/CCCCC2c2ccccn2)c([N+](=O)[O-])c1 (stereo unspecified), the Potency is reported as 35.5 µM (active). Cc1ccc(C)c2[nH]c(=O)c(CCNC(=O)c3cccs3)cc12 gave a largest response in the series, negative = inhibition of 6.07%. COC(=O)c1cccc(N(CC(=O)NCC2CCCO2)C(=O)CCC(=O)Nc2cc(C)on2)c1 (stereo unspecified) gave a largest response in the series, negative = inhibition of -5.12%. With CN(C(=O)COC(=O)CNC(=O)C12CC3CC(CC(C3)C1)C2)c1ccccc1 the largest response in the series, negative = inhibition was 0.528%. In the case of O=C(NN1C(=O)C2C3C=CC(C4CC34)C2C1=O)c1ccc(Cl)cc1 (stereo unspecified), the largest response in the series, negative = inhibition is reported as 27.6%. With Cc1cc(C)nc(N/N=C/c2ccc([N+](=O)[O-])o2)n1 the Potency was 79.4 µM (active). In the case of Cc1ccc(C2C3=C(Nc4[nH]n(-c5ccccc5)c(=O)c42)c2ccccc2C3=O)cc1 (stereo unspecified), the largest response in the series, negative = inhibition is reported as -4.89%. CCOc1ccc(OCC)c(-c2c(=O)n(OCc3ccc(Cl)cc3)c3ccccc3[n+]2[O-])c1 was tested, and the Potency was 100 µM (active). CCOC(=O)N1CCC(NC(=O)c2ccc3nc(N4CCOCC4)sc3c2)CC1 showed a largest response in the series, negative = inhibition of 6.95%. In the case of COc1ccc(NC(=O)C2CCC(CNC(=O)[C@@H]3Cc4ccccc4CN3)CC2)cc1 (stereo partly specified), the largest response in the series, negative = inhibition is reported as 7.97%. Molecule CCOC(=O)c1cc(Sc2ccccc2N)cc(C(=O)OCC)n1 has a largest response in the series, negative = inhibition of 2.06%. With O=C(c1ccc(S(=O)(=O)c2ccccc2)cc1)N1CCCCCC1 the largest response in the series, negative = inhibition was -3.64%. For Clc1ccccc1-c1cc(NCCN2CCOCC2)ncn1, the Potency was 79.4 µM (active). With O=C(CN1CCN(c2ccc(O)cc2)CC1)Nc1cc(S(=O)(=O)N2CCOCC2)ccc1Cl the Potency was 79.4 µM (active). Molecule O=C(COc1ccccc1Cl)N1CCCCCCC1 has a largest response in the series, negative = inhibition of 23.9%. O=C(COC(=O)C12CC3CC(CC(C3)C1)C2)NCc1ccco1 gave a largest response in the series, negative = inhibition of -10.5%.
